TRHR enhancer: qHTS for Small Molecule Agonists and Allosteric Enhancers of Human TRH Receptor: Primary Screen for Enhancers; Thyrotropin-releasing hormone receptor (Homo sapiens), P34981; TRHR cells, fluo-8 calcium fluorescence, EC20 TRH enhancement; enhancement, % at 2 µM; actives 0.66% (n = 360,000); AID 493056, 2011; in the data active = enhancement above about 30%
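Enhancer read-out: after compound pinning and an initial kinetic agonist-mode read, an EC20 of TRH (10 nM final) was injected and fluo-8 calcium signal (Ex 480/Em 530) followed at 1 s/cycle for 100 cycles in TRHR-expressing cells.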
D1 potentiator: Potentiators of Human D1 Dopamine Receptor: qHTS; D(1A) dopamine receptor (Homo sapiens), P21728; HEK293 TREx D1 cells, calcium flux, dopamine EC20 potentiation; potentiation, % at 10 µM; actives 0.036% (n = 360,000); AID 504651, 2011; in the data active = potentiation above about 30%
Target sequence (P21728 whole entry, looked up): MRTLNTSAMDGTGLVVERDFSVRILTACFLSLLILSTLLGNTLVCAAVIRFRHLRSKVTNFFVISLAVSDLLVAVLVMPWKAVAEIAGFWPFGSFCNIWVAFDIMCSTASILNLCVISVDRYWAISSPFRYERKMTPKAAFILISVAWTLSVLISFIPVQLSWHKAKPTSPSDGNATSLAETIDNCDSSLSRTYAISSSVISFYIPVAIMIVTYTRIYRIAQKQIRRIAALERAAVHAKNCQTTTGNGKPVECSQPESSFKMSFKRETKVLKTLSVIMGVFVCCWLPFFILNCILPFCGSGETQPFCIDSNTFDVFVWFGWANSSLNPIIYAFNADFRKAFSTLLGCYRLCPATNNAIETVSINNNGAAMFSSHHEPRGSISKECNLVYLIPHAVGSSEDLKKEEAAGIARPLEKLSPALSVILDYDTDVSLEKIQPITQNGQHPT
D1 antag: Antagonist of Human D 1 Dopamine Receptor: qHTS; AID 504652, 2011; HEK293 TREx D1 cells, calcium flux, dopamine EC80; active compounds read low; activity change, negative = inhibition, % at 10 µM; actives 3.2% (n = 360,000); D(1A) dopamine receptor (Homo sapiens), P21728; in the data active = activity change below about -30%
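Inducible Hek293 Trex D1 cells (tetracycline, overnight, 30 C). Calcium dye 30–90 min RT. Antagonist mode: EC80 dopamine added after 180 s compound read.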
TRHR ag: qHTS for Small Molecule Agonists and Allosteric Enhancers of Human TRH Receptor: Primary Screen for Agonists; Thyrotropin-releasing hormone receptor (Homo sapiens), P34981; TRHR cells, calcium flux fluo-8, FDSS agonist mode; activation, % at 2 µM; actives 0.18% (n = 360,000)
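Read-out: compound-evoked intracellular calcium rise in TRHR cells, fluo-8 dye, kinetic FDSS fluorescence at 1 s/cycle following a 10-cycle baseline. Cells cultured overnight before dye loading (30 min–1.5 h, RT).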
D1 agonist: Allosteric Agonists of the Human D1 Dopamine Receptor: qHTS; D(1A) dopamine receptor (Homo sapiens), P21728; HEK293 T-REx D1 cells, calcium flux, agonist mode; activation, % at 2 µM; actives 1% (n = 360,000)
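Agonism was scored from calcium flux recorded over 180 s (1 read/s) after pintool compound addition, following a 10-cycle baseline. Cells were inducible force-coupled HEK293 TREx D1, plated overnight at 30 C and loaded with no-wash calcium dye.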
Each line names hits and unclear results; the compound was inactive in the other large screens; ! = not confirmed by another sample. An excerpt weighted towards active compounds, which were near 4.6% of everything screened. Rule as the data show it, unless noted: active = activation above about 30%; inactive = the rest.

COc1ccc(C(=O)Oc2ccc(C(=S)N3CCOCC3)cc2)cc1	none
COc1cc(C(=O)NCC(=O)NCCN2C(=O)S/C(=C\c3ccccc3Cl)C2=O)cc(OC)c1OC	TRHR enhancer 31
COc1ccccc1CNC(=O)C(CC(C)C)NS(=O)(=O)c1ccc2c(c1)oc(=O)n2C (configuration not stated)	D1 antag -32!
CN(C)CCN1C(=O)C(O)=C(C(=O)c2cc3ccccc3o2)C1c1cccc(Br)c1 (configuration not stated)	D1 antag -38
O=C(Nc1ccc(N2CCOCC2)cc1)C1CCCCN1S(=O)(=O)c1ccccc1 (configuration not stated)	D1 antag -32.2
O=C(NCc1nnnn1-c1ccc(F)cc1)C1CC(=O)N(c2ccc(F)cc2)C1 (configuration not stated)	D1 antag -30.1
CCOc1ccccc1CNC(=O)CCn1ccc2cc(S(=O)(=O)N3CCC(C)CC3)ccc21	none
CCCCn1c2nc3ccccc3nc2c2c(=O)n(-c3ccccc3)cnc21	none
CCOC(=O)N1CCN(C(=O)COC(=O)c2oc3ccc(OC)cc3c2C)CC1	none
CN(C)/C=C1\SC(=S)N(c2ccc(F)cc2)C1=O	none
CCc1sc(C(=O)Nc2ncccc2C)cc1C	TRHR enhancer 30
COc1ccc(Cl)cc1S(=O)(=O)NCCCn1ccnc1	none
C/C(=N\NC(=O)c1nn(C)c(C)c1Br)c1ccc(NC(=O)c2ccoc2C)cc1	TRHR enhancer 31
CCN(c1ccccc1)S(=O)(=O)c1ccc(NC(=O)c2cc(=O)c3c(C)cc(C)cc3o2)cc1	none
CCN(CC)c1ccc2nc3c(=O)n(C)c(=O)n(C)c3nc2c1	TRHR ag 68, D1 agonist 144
Cc1ccc2c(C(=O)CN3CCSCC3)c(C)[nH]c2c1	D1 antag -44.1
O=C(c1ccc(COc2ccc(Cl)cc2)cc1)N1CCCCC1	none (no result: D1 potentiator)
COc1ccc(C(CCNCc2ccc(N(C)C)cc2)C(C)C)cc1 (configuration not stated)	none
COc1ccc(CN2CCN(C(=O)c3ccc(CNS(=O)(=O)c4ccc(C)cc4)cc3)CC2)c(OC)c1OC	D1 antag -30.2
CC(=O)Nc1ccc(NC(=O)C(C)OC(=O)C2CCN(S(=O)(=O)c3cccs3)CC2)cc1 (configuration not stated)	none
COC(=O)c1ccc(NC(=O)n2ncc3c(C)cccc32)cc1	D1 antag -70
CNC(=O)Cn1cc(S(=O)(=O)Cc2ccccc2F)c2ccccc21	none
c1ccc(Nc2nc(N3CCCCC3)nc(N3CCNCC3)n2)cc1	D1 agonist 42.0
Cc1ccc(NC(=O)CSc2ccc3nnc(CCNS(=O)(=O)c4ccccc4)n3n2)cc1Cl	none
Cc1ccc(SCCC(=O)OCn2nnc3ccccc3c2=O)cc1	none
C[C@@H](NC(=O)c1nc[nH]c1C(=O)NC1CCN(C(=O)OC(C)(C)C)CC1)c1ccccc1	D1 antag -67
Cc1ccc(S(=O)(=O)NC(N)=NCCC[C@@H](N)C(=O)Nc2cc(C(F)(F)F)ccc2Cl)cc1	none
Cc1nn(C(C)C(=O)NC2CCC(C)CC2)c(=O)c2c1sc1ccccc12 (configuration not stated)	none
CCOC(=O)c1cc(C)n(CC2CCC(C(=O)Nc3ccc(C(C)=O)cc3)CC2)c1C (configuration not stated)	none
O=C(NC1CCCC1)c1cc(-c2ccccc2O)on1	none
CCCOc1ccc(CNC(=O)C2CCN(C(=O)N3CCOc4ccccc43)CC2)cc1	D1 antag -32
Cc1nc(N2CCCC2)c2c(C(=O)Nc3ccc(Br)cc3F)c(C)oc2n1	none
COc1ccc(CCNc2oc(COc3ccccc3F)nc2C#N)cc1	D1 antag -67
CCOC(=O)c1c(C)[nH]c(C)c1S(=O)(=O)N1CCC(C(=O)Nc2ccc(C)c(N(C)C)c2)CC1	none
N#Cc1ccc(-c2csc(NC(=O)/C=C/c3cccs3)n2)cc1	D1 antag -44
O=S(=O)(c1ccc(S(=O)(=O)N2CCC3(CC2)OCCO3)cc1)N1CCCC1	none
Cc1ccc(CNC(=O)C2CCC(CNS(=O)(=O)c3ccc4c(c3)CCCC(=O)N4)CC2)cc1 (configuration not stated)	none
Cc1ccn2c(CN3CCOCC3)c(-c3ccccc3)nc2c1	D1 antag -32.4
CSC(=NCc1ccco1)NC#N	D1 antag -34
CC(C)N1C(=O)C(O)(c2c[nH]c3ccccc23)c2ccccc21 (configuration not stated)	none
O=C(NC(=S)Nn1cnnc1)c1ccccc1Cl	none
O=C(CSc1nnc(NC(=O)c2cccc(Cl)c2)s1)NCC1CCCO1 (configuration not stated)	none
CCOC(=O)C1CCN(c2nc3c(S(=O)(=O)c4ccc(Br)cc4)nnn3c3ccsc23)CC1	none
CCCCNC(=O)Nc1nc2ccccc2s1	none
CCOc1ccccc1CN1CCC(Oc2cccc(C(=O)NCCOC)c2)CC1	D1 antag -48
CN(C)CCCN(C(=O)CCOc1ccccc1)c1nc2c(F)cccc2s1	none
COc1ccc(C2=CC(c3ccc(F)cc3)n3nnnc3N2)cc1 (configuration not stated)	none
O=S(=O)(/C=C/c1ccccc1)NC1CCCCCCC1	none
Nc1nonc1C(=O)NCCNCc1ccccc1OCc1ccc(F)cc1	D1 agonist 30.4
COc1ccc(NC(=O)c2nc(S(=O)(=O)Cc3ccc(C)cc3)ncc2Cl)cc1	D1 antag -37.9
CNC(=S)N1CCN(c2nc3ccccc3s2)CC1	none
COc1ccc(Cl)cc1NC(=O)NCC1CCN(Cc2cc(C)ccc2C)CC1	D1 antag -31
Cc1cc(Br)cc2c1N(Cc1ccccc1OC(C)C)C(=O)C2=O	D1 antag -50.6
O=C(CCCN1CCC(O)(c2ccc(Br)cc2)CC1)c1ccc(F)cc1	D1 antag -87, D1 agonist 70
CCC(C(=O)Nc1ccc(C(C)=O)cc1)n1c(C)c2cnn(-c3ccccc3)c(=O)c2c1C (configuration not stated)	D1 agonist 50.7
CC(=O)c1c(C)[nH]c(C(=O)Nc2ccc(Cl)c(S(=O)(=O)N(C)C)c2)c1C	D1 antag -50
CCOC(=O)c1ccccc1NC(=O)COC(=O)C(CC(C)C)NC(N)=O (configuration not stated)	TRHR enhancer 41
